Results as given in PubChem BioAssay.
The source made the active and inactive calls.

Key:
[1] = optical density shifts of acrAB sulA E. coli – strain DRC41, OD650, 48 h, E. coli filamentation inducer project, primary screen (AID 1152); conditions: higher = more signal, called active from +8 up or from −8 down;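 further: E. coli MC1000 strain DRC41 lacking acrAB efflux pump and sulA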
[2] = probe aLefty1 binding on compound microarray – biochemical, small-molecule microarray, 635/667 nm fluorescence, primary screen (AID 1153); conditions: higher = more signal;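 further: score merges spot fluorescence with signal-to-noise ratio from the scanned slide images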
[3] = plasmodial surface anion channel blockers, osmotic lysis – cell-based, P. falciparum Indochina, OD700, 1 h, primary screen (AID 1154); conditions: P. falciparum Indochina infected RBC osmotic lysis, higher = more signal, called active from +8 up or from −8 down
[4] = plasmodial surface anion channel blockers, osmotic lysis – cell-based, P. falciparum Indochina, OD700, 2 h, primary screen (AID 1155);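 further: lysis reports solute entry through the parasite surface anion channel PSAC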; conditions: P. falciparum Indochina infected erythrocytes, higher = more signal, called active from +8 up or from −8 down
[5] = changes in parasitized red cell lysis, either direction – P. falciparum Indochina, OD700, 3 h, PSAC antagonist project, primary screen (AID 1156); conditions: P. falciparum-infected erythrocytes, osmotic lysis, higher = more signal, called active from +8 up or from −8 down
[6] = plasmodial surface anion channel blockers, osmotic lysis – cell-based, P. falciparum Indochina, OD700, 18 h, primary screen (AID 1157); conditions: P. falciparum Indochina infected erythrocytes, osmotic lysis OD700, 18 h; higher = more signal, called active from +8 up or from −8 down
[7] = S6 kinase pathway phospho-S6 level changes – cell-based, A549, cytoblot, luminescence, serum-stimulated, primary screen (AID 1158); conditions: 5 h, higher = more signal;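 further: serum-stimulated A549 lung adenocarcinoma cells; signal is phosphorylated S6 detected by cytoblot immunostaining with HRP secondary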
[8] = target: NADPH oxidase 2 (Homo sapiens) (UniProt P04839); experiment: compounds shifting NOX2 Amplex Red fluorescence – cell-based, HEK293-NOX2, PMA-stimulated, NOX inhibitor project, primary screen (AID 1159); conditions: 45 min, higher = more signal, called active from +8 up or from −8 down; further: test concentration not given here
[9] = target: NADPH oxidase 4 (Homo sapiens) (UniProt Q9NPH5); experiment: compounds shifting NOX4 Amplex Red fluorescence – cell-based, HEK293-NOX4, tetracycline-induced, NOX inhibitor project, primary screen (AID 1160); conditions: HEK293-NOX4, Amplex Red H2O2 fluorescence, 45 min; higher = more signal, called active from +8 up or from −8 down
[10] = target: NADPH oxidase 5 (Homo sapiens) (UniProt Q96PH1); experiment: compounds shifting NOX5 Amplex Red fluorescence – cell-based, HEK293-NOX5, NOX inhibitor project, primary screen (AID 1161); conditions: HEK293-NOX5, ionomycin, 45 min, higher = more signal
Sequence of NADPH oxidase 5 (Homo sapiens) (Q96PH1 whole entry, looked up): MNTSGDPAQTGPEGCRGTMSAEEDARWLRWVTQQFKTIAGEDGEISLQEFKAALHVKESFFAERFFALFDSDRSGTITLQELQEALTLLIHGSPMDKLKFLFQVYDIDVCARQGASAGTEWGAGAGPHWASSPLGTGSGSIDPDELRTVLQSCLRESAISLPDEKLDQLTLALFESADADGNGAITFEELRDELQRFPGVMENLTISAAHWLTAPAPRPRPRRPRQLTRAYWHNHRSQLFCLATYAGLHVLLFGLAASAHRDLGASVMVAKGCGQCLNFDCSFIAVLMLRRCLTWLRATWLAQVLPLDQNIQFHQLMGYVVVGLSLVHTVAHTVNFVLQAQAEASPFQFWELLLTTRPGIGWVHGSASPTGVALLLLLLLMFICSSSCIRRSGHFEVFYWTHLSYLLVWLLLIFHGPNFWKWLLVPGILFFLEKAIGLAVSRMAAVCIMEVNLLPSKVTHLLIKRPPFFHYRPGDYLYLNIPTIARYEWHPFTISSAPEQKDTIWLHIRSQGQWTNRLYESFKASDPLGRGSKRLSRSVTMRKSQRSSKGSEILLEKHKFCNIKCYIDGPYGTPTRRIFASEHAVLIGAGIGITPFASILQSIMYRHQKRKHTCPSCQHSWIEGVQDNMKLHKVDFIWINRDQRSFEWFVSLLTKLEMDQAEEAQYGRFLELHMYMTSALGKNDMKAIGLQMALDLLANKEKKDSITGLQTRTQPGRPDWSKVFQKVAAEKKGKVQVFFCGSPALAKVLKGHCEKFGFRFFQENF

Sequence of NADPH oxidase 2 (Homo sapiens) (P04839 whole entry, looked up): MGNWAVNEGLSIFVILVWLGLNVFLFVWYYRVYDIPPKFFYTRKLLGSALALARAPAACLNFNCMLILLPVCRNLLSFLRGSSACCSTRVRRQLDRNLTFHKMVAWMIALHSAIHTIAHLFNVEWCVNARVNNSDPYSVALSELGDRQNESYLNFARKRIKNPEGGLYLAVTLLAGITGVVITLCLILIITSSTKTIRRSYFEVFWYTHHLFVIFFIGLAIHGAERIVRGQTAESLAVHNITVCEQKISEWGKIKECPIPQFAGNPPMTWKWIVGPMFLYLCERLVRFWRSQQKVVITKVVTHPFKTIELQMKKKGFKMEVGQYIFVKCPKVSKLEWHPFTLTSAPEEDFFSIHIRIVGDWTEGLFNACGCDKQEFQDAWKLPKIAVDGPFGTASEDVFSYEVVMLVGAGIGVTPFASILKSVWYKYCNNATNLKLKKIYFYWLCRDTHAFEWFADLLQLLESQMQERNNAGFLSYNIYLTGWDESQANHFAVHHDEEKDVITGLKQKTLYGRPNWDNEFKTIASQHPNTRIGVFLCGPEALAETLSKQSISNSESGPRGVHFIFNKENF
Sequence of NADPH oxidase 4 (Homo sapiens) (Q9NPH5 whole entry, looked up): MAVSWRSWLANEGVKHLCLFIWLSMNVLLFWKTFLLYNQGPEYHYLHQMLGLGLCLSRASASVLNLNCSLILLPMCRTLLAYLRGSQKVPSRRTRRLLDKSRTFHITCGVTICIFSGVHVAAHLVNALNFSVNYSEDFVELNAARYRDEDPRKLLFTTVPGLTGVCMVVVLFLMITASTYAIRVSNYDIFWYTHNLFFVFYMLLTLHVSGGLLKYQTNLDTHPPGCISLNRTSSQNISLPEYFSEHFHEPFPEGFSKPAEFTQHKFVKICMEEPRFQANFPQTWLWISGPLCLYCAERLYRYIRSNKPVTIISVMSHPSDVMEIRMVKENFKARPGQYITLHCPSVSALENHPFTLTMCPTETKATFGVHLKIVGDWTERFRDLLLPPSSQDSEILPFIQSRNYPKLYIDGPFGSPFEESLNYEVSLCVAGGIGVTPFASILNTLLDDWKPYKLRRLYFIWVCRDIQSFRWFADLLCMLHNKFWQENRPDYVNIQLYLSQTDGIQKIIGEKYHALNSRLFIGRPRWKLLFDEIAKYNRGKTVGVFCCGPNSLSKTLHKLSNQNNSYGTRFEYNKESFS

SMILES | z-score [1] | composite z-score [2] | z-score [3] | z-score [4] | z-score [5] | z-score [6] | z-score [7] | z-score [8] | z-score [9] | z-score [10]
C=CCNC(=O)[C@H]1[C@@H]2C(=O)O[C@@H](c3ccccc3)[C@@H](c3ccccc3)N2[C@@H](c2ccc(O)cc2)[C@]12C(=O)N(C(=O)OCCOC)c1ccc(C#CCNC(N)=O)cc12 | -0.929 (inactive) | 0.378 | 1.78 (inactive) | 0.441 (inactive) | -0.627 (inactive) | 0.0898 (inactive) | -0.272 | 1.28 (inactive) | 0.291 (inactive) | 0.383
Cc1ccc(S[C@]2(C(=O)NC(C)C)CC(=O)N(Cc3ccccc3Cl)[C@@H]2c2ccc(CO)cc2I)cc1 | -0.462 (inactive) | 0.0023 | 11.2 (active) | 1.44 (inactive) | 0.681 (inactive) | 0.377 (inactive) | -0.487 | 0.769 (inactive) | -1.51 (inactive) | 0.183
O=C1NC(=O)C2C1C=CC(C(O)c1cccc3ccccc13)N2Nc1ccccn1 (stereo not given) | -0.0275 (inactive) | 0.137 | 1.06 (inactive) | 0.344 (inactive) | 0.274 (inactive) | 0.899 (inactive) | -0.562 | -1.2 (inactive) | -2.83 (inactive) | -2.36
CN1C2C=C(CCCO)C(C3C(=O)N(C(N)=O)C(=O)C32)C1c1ccc(CN2CCCC2)cc1 (stereo not given) | 0.0489 (inactive) | -0.189 | 0.114 (inactive) | 0.229 (inactive) | -0.695 (inactive) | -0.11 (inactive) | -0.0852 | -1.52 (inactive) | 0.171 (inactive) | -0.0223
COC(=O)C(CC#Cc1ccc2c(c1)[C@]1(C(=O)N2)[C@H](C(=O)O)[C@H]2C(=O)O[C@H](c3ccccc3)[C@H](c3ccccc3)N2[C@@H]1c1ccc(O)cc1)C(=O)OC | -0.818 (inactive) | 0.145 | 1.83 (inactive) | -0.038 (inactive) | -0.15 (inactive) | -0.0548 (inactive) | 0.148 | 0.699 (inactive) | -0.0438 (inactive) | 0.921
